In paper PMC5540273 (PLoS ONE, 2017):

Tested on: EPHA3
Settings: concentration: 1 μM, replicates: in singlicate; n = 1
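Also: KINOMEscan kinase panel screen.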

SMILES | %Inh [%]
CCn1c(-c2ccoc2)nc2cnccc21 [SB-733887] | 0
O=c1cc(N2CCOCC2)nc2n(Cc3ccc(F)c(Cl)c3)ccn12 [GSK2297099] | 18
Cc1cccc(-c2nc(Nc3ccc4c(cnn4C)c3)c3ccccc3n2)n1 [GW876731] | 0
Cl.NS(=O)(=O)c1cccc(Nc2cc(-c3ccc(F)cc3)n[nH]2)c1 [GW824645] | 0
COc1cc(Nc2nccc(N3CCC(NC(=O)C4COc5ccccc5O4)C3)n2)cc(OC)c1OC (stereo not drawn) [GSK1379761] | 1
COC(=O)c1c(-c2ccccc2)c2cc(Br)ccc2c(=O)n1Cc1ccc(NC(=O)CCC(=O)O)cc1 | 4
CN1C(=O)C(Nc2cc(Cl)c(O)c(Cl)c2)=C(c2ccc(Cl)cc2)C1=O [SB-404321] | 4
CCC(=O)c1c(-c2ccccc2)c2cc(Cl)ccc2c(=O)n1Cc1cc(S(C)(=O)=O)n(CC(N)=O)n1 | 0
Nc1ncnc2c1ncn2-c1ccc(Cl)cc1 [AH2635] | 0
O=C(NCc1cccs1)c1cc(C(=O)c2c(Cl)cccc2Cl)c[nH]1 [GW823670] | 1
CCn1c(-c2nonc2N)nc2ccccc21 [SB-693162/GW549034] | 10
O=C(NCCNc1ccnc(Nc2ccc(F)cc2)n1)Nc1ccc2c(c1)OCO2 [GSK1379882] | 0
COc1ccc(Nc2nccc(N3CCC(NS(=O)(=O)c4ccc(NC(C)=O)cc4)C3)n2)cc1 (stereo not drawn) [GSK1379729] | 0
COc1cc2nccc(Nc3cccc(Oc4ccccc4)c3)c2cc1OC.Cl [GW284543] | 12
O=C(Nc1ccc2c(c1)OCO2)NC1CCN(c2ccnc(NCc3ccc(F)cc3)n2)CC1 [GSK1379859] | 0
Nc1ncnc2c1ncn2-c1cccc(F)c1 [SKF-97560] | 0
COc1ccc(-c2cc3c(C)nc(N)nc3n([C@H]3CC[C@H](O)CC3)c2=O)cn1 | 0
COc1ccc(CNC(=O)NC2CCN(c3ccnc(Nc4ccc(F)cc4)n3)C2)cc1 (stereo not drawn) [GSK1379706] | 17

SMILES | %Inh [%]
Nc1ncnc2c1ncn2-c1cccc2ccccc12 [SKF-97184] | 0
COc1cccc(C2=C(N(C)c3ccccc3)C(=O)NC2=O)c1 [SB-334865] | 0
Nc1nc(N)c2nc(-c3ccccc3)[nH]c2n1 [SKF-12778] | 3
COc1cc2ncn(-c3cc(OCc4ccncc4Br)c(C(N)=O)s3)c2cc1OC [GW854278] | 21
Nc1n[nH]c2nnc(-c3ccccc3)c(-c3ccccc3)c12 [GW554060] | 0
Nc1nc(-c2ccccc2F)c(-c2ccnc3ccccc23)s1 [GW560459] | 0
Nc1nccc2scc(-c3ccc4c(c3)CCN4C(=O)Cc3ccccc3)c12 [GSK2576924] | 38
Cc1cccc(-c2cc(-c3c[nH]nc3-c3ccccn3)ccn2)c1 [GW679395] | 0
Cc1ccc(-c2ccc3c(ccc4sc5c(c43)NC[C@@H](C)N=C5N(C)C)n2)cn1 | 0
CCCNC(=O)Nc1ccc(Oc2ncnc3ccn(C)c23)cc1 | 0
CCCC(=O)Nc1n[nH]c2ncc(-c3cccc4ccccc34)cc12 [SB-642057] | 0
CCC(=O)c1c(-c2ccccc2)c2cc(Cl)ccc2c(=O)n1Cc1ccc(C(=O)O)cc1 | 7
COc1cc2ncn(-c3cc(OCCCc4ccccc4)c(C(N)=O)s3)c2cc1OC [GSK205189] | 0
Cc1cc(Nc2nc(-c3cccc(C)n3)nc3ccccc23)ccn1 [GW872411] | 18
COc1ccc(-c2cc3c(C)nc(N)nc3n([C@H]3CC[C@H](OCCO)CC3)c2=O)cn1 | 0
O=C(Nc1n[nH]c2nc(-c3ccccc3)c(Cl)cc12)C1CC1 [SB-734909] | 17
COc1cc2ncn(-c3cc(OCc4ccc(S(C)(=O)=O)cc4)c(C(N)=O)s3)c2cc1OC [GW869979] | 7
CN1C(=O)C(Nc2ccccc2)=C(c2ccccc2)C1=O [SB-300079] | 0

Tested on: EPHA4
Settings: concentration: 1 μM, replicates: in singlicate; n = 1

SMILES | %Inh [%]
CCn1c(-c2ccoc2)nc2cnccc21 [SB-733887] | 9
O=c1cc(N2CCOCC2)nc2n(Cc3ccc(F)c(Cl)c3)ccn12 [GSK2297099] | 3
Cc1cccc(-c2nc(Nc3ccc4c(cnn4C)c3)c3ccccc3n2)n1 [GW876731] | 0
Cl.NS(=O)(=O)c1cccc(Nc2cc(-c3ccc(F)cc3)n[nH]2)c1 [GW824645] | 0
COc1cc(Nc2nccc(N3CCC(NC(=O)C4COc5ccccc5O4)C3)n2)cc(OC)c1OC (stereo not drawn) [GSK1379761] | 2
COC(=O)c1c(-c2ccccc2)c2cc(Br)ccc2c(=O)n1Cc1ccc(NC(=O)CCC(=O)O)cc1 | 12
CN1C(=O)C(Nc2cc(Cl)c(O)c(Cl)c2)=C(c2ccc(Cl)cc2)C1=O [SB-404321] | 0
CCC(=O)c1c(-c2ccccc2)c2cc(Cl)ccc2c(=O)n1Cc1cc(S(C)(=O)=O)n(CC(N)=O)n1 | 0
Nc1ncnc2c1ncn2-c1ccc(Cl)cc1 [AH2635] | 0
O=C(NCc1cccs1)c1cc(C(=O)c2c(Cl)cccc2Cl)c[nH]1 [GW823670] | 4
CCn1c(-c2nonc2N)nc2ccccc21 [SB-693162/GW549034] | 0
O=C(NCCNc1ccnc(Nc2ccc(F)cc2)n1)Nc1ccc2c(c1)OCO2 [GSK1379882] | 0
COc1ccc(Nc2nccc(N3CCC(NS(=O)(=O)c4ccc(NC(C)=O)cc4)C3)n2)cc1 (stereo not drawn) [GSK1379729] | 36
COc1cc2nccc(Nc3cccc(Oc4ccccc4)c3)c2cc1OC.Cl [GW284543] | 0
O=C(Nc1ccc2c(c1)OCO2)NC1CCN(c2ccnc(NCc3ccc(F)cc3)n2)CC1 [GSK1379859] | 13
Nc1ncnc2c1ncn2-c1cccc(F)c1 [SKF-97560] | 4
COc1ccc(-c2cc3c(C)nc(N)nc3n([C@H]3CC[C@H](O)CC3)c2=O)cn1 | 0
COc1ccc(CNC(=O)NC2CCN(c3ccnc(Nc4ccc(F)cc4)n3)C2)cc1 (stereo not drawn) [GSK1379706] | 8

SMILES | %Inh [%]
Nc1ncnc2c1ncn2-c1cccc2ccccc12 [SKF-97184] | 3
COc1cccc(C2=C(N(C)c3ccccc3)C(=O)NC2=O)c1 [SB-334865] | 16
Nc1nc(N)c2nc(-c3ccccc3)[nH]c2n1 [SKF-12778] | 17
COc1cc2ncn(-c3cc(OCc4ccncc4Br)c(C(N)=O)s3)c2cc1OC [GW854278] | 0
Nc1n[nH]c2nnc(-c3ccccc3)c(-c3ccccc3)c12 [GW554060] | 12
Nc1nc(-c2ccccc2F)c(-c2ccnc3ccccc23)s1 [GW560459] | 0
Nc1nccc2scc(-c3ccc4c(c3)CCN4C(=O)Cc3ccccc3)c12 [GSK2576924] | 4
Cc1cccc(-c2cc(-c3c[nH]nc3-c3ccccn3)ccn2)c1 [GW679395] | 22
Cc1ccc(-c2ccc3c(ccc4sc5c(c43)NC[C@@H](C)N=C5N(C)C)n2)cn1 | 0
CCCNC(=O)Nc1ccc(Oc2ncnc3ccn(C)c23)cc1 | 3
CCCC(=O)Nc1n[nH]c2ncc(-c3cccc4ccccc34)cc12 [SB-642057] | 2
CCC(=O)c1c(-c2ccccc2)c2cc(Cl)ccc2c(=O)n1Cc1ccc(C(=O)O)cc1 | 7
COc1cc2ncn(-c3cc(OCCCc4ccccc4)c(C(N)=O)s3)c2cc1OC [GSK205189] | 3
Cc1cc(Nc2nc(-c3cccc(C)n3)nc3ccccc23)ccn1 [GW872411] | 0
COc1ccc(-c2cc3c(C)nc(N)nc3n([C@H]3CC[C@H](OCCO)CC3)c2=O)cn1 | 12
O=C(Nc1n[nH]c2nc(-c3ccccc3)c(Cl)cc12)C1CC1 [SB-734909] | 8
COc1cc2ncn(-c3cc(OCc4ccc(S(C)(=O)=O)cc4)c(C(N)=O)s3)c2cc1OC [GW869979] | 0
CN1C(=O)C(Nc2ccccc2)=C(c2ccccc2)C1=O [SB-300079] | 0
